In all, about 310,000 compounds went through this assay and about 3,300 (1.1%) were called active.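 The calls were made as follows: active = B-score under library mean minus 3 SD, initial fluorescence not abnormally high, positive integrated signal ratio; inactive = the rest.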 The entries come from a sample that favours actives as a whole.
Target: Short transient receptor potential channel 6 (Mus musculus) (UniProt Q61143)
Assay: mouse TRPC6 channel inhibitors, primary screen, cell-based, HEK293, membrane potential dye (AID 2553);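 as to B-score: B-score derived from integrated fluorescence ratio over the kinetic read; more negative B-score means stronger inhibition of depolarization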
Conditions: ACh-evoked depolarization, at 10 µM; stronger effect = lower value

Short transient receptor potential channel 6 (Mus musculus), sequence (Q61143 whole entry, looked up): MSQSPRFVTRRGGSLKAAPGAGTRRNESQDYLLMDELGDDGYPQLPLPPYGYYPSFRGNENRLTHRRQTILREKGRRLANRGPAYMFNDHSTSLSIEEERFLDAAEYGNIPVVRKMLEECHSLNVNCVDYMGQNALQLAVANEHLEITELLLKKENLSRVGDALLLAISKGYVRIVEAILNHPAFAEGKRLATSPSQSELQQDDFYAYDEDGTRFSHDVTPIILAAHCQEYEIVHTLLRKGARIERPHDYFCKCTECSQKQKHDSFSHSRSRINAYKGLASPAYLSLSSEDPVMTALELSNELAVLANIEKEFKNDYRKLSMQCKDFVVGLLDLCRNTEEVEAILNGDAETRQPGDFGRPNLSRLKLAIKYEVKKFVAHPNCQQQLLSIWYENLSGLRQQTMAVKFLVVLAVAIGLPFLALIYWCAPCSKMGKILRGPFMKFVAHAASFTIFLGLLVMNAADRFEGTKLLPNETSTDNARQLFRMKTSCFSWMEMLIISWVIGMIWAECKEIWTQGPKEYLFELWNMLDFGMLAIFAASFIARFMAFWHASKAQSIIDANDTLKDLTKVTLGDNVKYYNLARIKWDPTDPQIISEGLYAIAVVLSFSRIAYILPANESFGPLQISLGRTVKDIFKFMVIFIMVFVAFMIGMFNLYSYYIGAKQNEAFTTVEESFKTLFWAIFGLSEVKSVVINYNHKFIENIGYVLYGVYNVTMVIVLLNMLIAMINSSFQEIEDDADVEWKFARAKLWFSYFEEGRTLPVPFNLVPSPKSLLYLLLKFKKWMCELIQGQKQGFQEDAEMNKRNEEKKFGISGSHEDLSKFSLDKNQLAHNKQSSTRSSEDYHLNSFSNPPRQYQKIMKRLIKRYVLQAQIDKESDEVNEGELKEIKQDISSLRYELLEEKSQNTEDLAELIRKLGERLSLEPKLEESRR

SMILES | B-score
Cc1c(CCOC(=O)CC23CC4CC(CC(C)(C4)C2)C3)sc[n+]1Cc1ccc([N+](=O)[O-])cc1 | -5.88 (active)
O=S(=O)(Nc1cccc(Oc2ccc(Cl)cc2)n1)c1ccc(F)cc1 | inactive
CC1(C)Cc2c(sc3nc4n(c(=N)c23)CCCCC4)CO1 | inactive
O=C1C2N=NN(CC(=O)N3N=C(c4cccc5ccccc45)CC3c3ccccc3)C2C(=O)N1c1ccccc1 (stereo not given) | inactive
Cc1ccc(-c2nc(COC(=O)c3c(C)noc3C)cs2)cc1 | inactive
Cc1csc2ncc(C(=O)N(Cc3ccccc3)c3ccccn3)c(=O)n12 | inactive
Cc1nc(/N=C(\N)NC(=O)NC2CCCCC2)nc2ccccc12 | inactive
O=C(O)c1ccccc1C(=O)Nc1ccccc1[N+](=O)[O-] | inactive
COc1ccc(CC(=O)Nc2c(C(N)=O)oc3ccccc23)cc1 | inactive
O=C(CN1CCCCCC1)NCCN1C(=O)S/C(=C\c2ccccc2Cl)C1=O | -5 (active)
COCCCN1C(=O)C(=O)/C(=C(/O)c2ccc(S(=O)(=O)N3CCOCC3)cc2)C1c1ccc(F)cc1 (stereo not given) | inactive
CCc1c(O)nc(SCC(=O)Nc2ccccc2)n(C(C)CC)c1=O (stereo not given) | inactive
CCOc1ccccc1-c1cc(C(=O)N/N=C(\C)c2cccnc2)c2ccccc2n1 | inactive
COc1ccc(OC)c(C(=O)c2ccc(C(=O)N3CCN(Cc4csc(C)n4)CC3)cc2)c1 | inactive
CCCCc1nc(NCc2ccccc2)c(C#N)c2c1CCCC2 | inactive
Cc1cc(Cl)ccc1C(=O)C1CCCN(C(=O)c2nonc2C)C1 (stereo not given) | inactive
CCN(CC)CCn1cnc2c1c(=O)[nH]c(=O)n2Cc1ccccc1 | inactive
CN(Cc1cccc2ncccc12)C(=O)CC1C(=O)NCCN1Cc1ccc(F)cc1 (stereo not given) | inactive
CN(C)c1ccc(C2Nc3ccccc3C(=O)N2NS(=O)(=O)c2ccccc2)cc1 (stereo not given) | inactive
CCCCC(=O)Nc1ccc(C(=O)NCCCn2ccnc2)cc1 | inactive
Cn1c(=O)n(C)c2cc(C(=O)Nc3ccc4c(c3)OCO4)ccc21 | -7.03 (active)
COc1ccc(COCCN2CCN(S(=O)(=O)c3ccccc3)CCC2=O)cc1 | inactive
CC(=O)c1ccc(N2Cc3ccccc3C2)cc1 | inactive
COCCOC(=O)c1sc(=S)n(CCOC)c1N | inactive

SMILES | B-score
COC(=O)c1ccccc1NC(=O)C1CCN(S(=O)(=O)c2cc(OC)ccc2OC)CC1 | -5.1 (active)
O=[N+]([O-])c1ccccc1Nc1ccc(O)cc1 | -5.49 (active)
CCOc1ccc2nc(NC(=O)c3cc([N+](=O)[O-])ccc3N3CCOCC3)sc2c1 | inactive
COc1cc2c(cc1OC)C(/C=C/c1ccco1)=NCC2 | -5.37 (active)
COCCNc1ccc(-c2n[nH]c(=O)c3ccccc23)cc1[N+](=O)[O-] | inactive
O=C(CN1C(=O)S/C(=C\c2ccccc2Cl)C1=O)NC1C=CS(=O)(=O)C1 (stereo not given) | inactive
Cc1ccccc1OCC(=O)N(Cc1cccc(F)c1)C1CCS(=O)(=O)C1 (stereo not given) | inactive
Cc1ccccc1NC(=O)Nc1ccccc1N1CCCCC1 | inactive
N=c1n(CCc2ccccc2)c2ccccc2n1Cc1ccccc1F | -5.3 (active)
CCN(CC)CCNc1ccc(Cl)cc1[N+](=O)[O-] | inactive
CCc1ccc(NC(=O)Cn2ncn3c(cc4ccccc43)c2=O)cc1 | inactive
CN1CCN(c2nc(Nc3ccc(O)cc3)nc3ccccc23)CC1 | -11.6 (active)
O=C(CNc1cccc(S(=O)(=O)N2CCCCC2)c1)Nc1ccccc1F | inactive
Cn1c(S(=O)(=O)O)nc2ccccc21 | inactive
N=c1c2c3c(sc2ncn1N)CCCCC3 | inactive
C=CC1=C(C(=O)O)N2C(=O)[C@@H](NC(=O)/C(=N/OCC(=O)O)c3csc(N)n3)[C@H]2SC1 | inactive
Nc1nc(NCCCN2CCOCC2)nc(Nc2ccccc2)c1[N+](=O)[O-] | inactive
CCOC(=O)C(CCOc1cccc(CC)c1)C(=O)OCC | inactive
Cc1ccccc1Cn1c(=O)[nH]c2ccccc21 | inactive
COCc1ccc(C(=O)N2CCc3c([nH]c4ccccc34)C2c2ccccn2)s1 (stereo not given) | inactive
CCOC(=O)N1CCC(O)(c2cc(C)c(C)cc2C)CC1 | -9.52 (active)
O=C(c1ccc(-n2cnnn2)cc1)N1CCN(C(c2ccccc2)c2ccccc2)CC1 | -5.27 (active)
Cn1c(=O)n(C)c2cc(S(=O)(=O)Nc3ccc(F)cc3)ccc21 | inactive
Cc1ccc(-c2nc(CSCC(=O)NC3CCN(Cc4ccccc4)CC3)c(C)o2)cc1 | inactive

SMILES | B-score
O=C1c2ccccc2C(=O)c2c1cccc2N1CCN(Cc2ccccc2)CC1 | -9.75 (active)
Cn1c(NC(=O)c2ccc3c(c2)OCO3)cc(=O)n(C)c1=O | inactive
CS(=O)(=O)N1CCN(c2ccc(C(=O)NC3C4CC5CC(C4)CC3C5)cc2[N+](=O)[O-])CC1 (stereo not given) | inactive
COc1ccc(NC(=O)CN2C(=O)C(c3ccccc3)=NC23CCCCCC3)cc1OC | inactive
CCc1ccccc1NC(=O)CN(c1ccc(OC)cc1OC)S(=O)(=O)c1ccccc1[N+](=O)[O-] | inactive
O=C(NNS(=O)(=O)c1ccc(Cl)cc1)C1CCN(Cc2ccccc2)CC1 | -7.9 (active)
COc1ccc(NC(=O)CN(C)C(=O)c2ccc(NC3CC3)c([N+](=O)[O-])c2)cc1 | inactive
CN1CCN(C(=O)N2c3ccccc3CCc3ccccc32)CC1 | -6.16 (active)
O=C(CN1CCOC1=O)N1CCCC(Nc2ccc(F)c(F)c2)C1 (stereo not given) | inactive
O=C(c1ccccc1F)N(Cc1ccccc1)Cc1ccccc1 | inactive
CC(C)c1ccc(NC2CCCN(C(=O)c3ccncc3)C2)cc1 (stereo not given) | inactive
Cc1ccc2c(c1)N(CC(=O)N1CCCC(C)C1)C(=O)CO2 (stereo not given) | inactive
CC1(C)COC(c2cccn2Cc2ccccc2Cl)=N1 | inactive
CCOC(=O)N1CCN(CCC(=O)Nc2cc(OC)ccc2OC)CC1 | inactive
Cc1cccc(-c2nc(Nc3ccc(O)cc3)c3ccccc3n2)c1 | inactive
Cc1ccc(SCC(=O)NNC(=O)c2ccc(S(C)(=O)=O)cc2)cc1 | inactive
Cc1nnc(SCC(=O)N2CCN(c3ccccc3)CC2)n1-c1ccccc1 | inactive
Cc1cc(=O)[nH]c(SCc2ccc(Cl)cc2)n1 | inactive
Cc1nc(N=C(N)N)nc2c(C)cccc12 | -7.08 (active)
Oc1ccccc1-c1cc(-c2ccc(Cl)cc2)n[nH]1 | inactive
O=C(NCCN1CCOCC1)c1cc(-c2cccs2)nc2ccccc12 | inactive
COc1ccc(NC(=O)CSc2nc(SC)ns2)c(OC)c1 | inactive

Source: PubChem BioAssay AID2553 (Johns Hopkins Ion Channel Center, 2010)
